This note sets out measurements from PubChem BioAssay (NCI).

Test systems include HCT-15 colon; SNB-75 CNS; SNB-19 CNS; U251 CNS; PC-3 prostate; SK-MEL-5 melanoma; UACC-62 melanoma; LOX IMVI melanoma; SK-MEL-28 melanoma; SK-MEL-2 melanoma; SN12C renal; UO-31 renal; TK-10 renal; ACHN renal; CAKI-1 renal; A498 renal; CCRF-CEM leukemia; MOLT-4 leukemia; EKVX NSCLC.
What all share (experiment): NCI-60 one-dose screen, 48 h (100 = growth as untreated, 0 = no growth, -100 = all killed)
Holding throughout (details): 10 µM unless noted

The panel holds about 83,000 compounds, 20% with a hit somewhere; the sample as a whole holds those more often.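 Cells were grown in 96-well plates and exposed to the test compound at a single concentration for 48 hours; results are reported as percent growth, with values below 10 considered active.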 Unmarked numbers belong to inactive results. Active and inactive are the calls of the source.

Consider `CC(=O)c1cc(C(=O)c2ccc3c(c2)Sc2ccccc2N3)c2cc(C)ccn12`, for which the growth was 8.38% (active) with HCT-15 colon; 9.11% (active) with SNB-75 CNS; 31.6% with SNB-19 CNS; 11.3% in the assay on U251 CNS; 18% in the assay on PC-3 prostate; -26.6% (active) in the assay on SK-MEL-5 melanoma. For the same compound, the growth was 30.2% in the assay with UACC-62 melanoma; 17% in the assay with LOX IMVI melanoma; 56.1% in the assay with SK-MEL-28 melanoma; 35.8% in the assay on SK-MEL-2 melanoma; 23.1% in the assay with SN12C renal; 28.4% in the assay with UO-31 renal. Also, the growth was -25.7% (active) in the assay with TK-10 renal; 22.9% in the assay with ACHN renal; 19% in the assay with CAKI-1 renal; -16.4% (active) in the assay on A498 renal; 11.1% in the assay with CCRF-CEM leukemia; 13.1% in the assay with MOLT-4 leukemia.

As for `COc1cc(OC)c(C(=O)/C=C/c2cccc(C#N)c2)c(OC)c1`, the growth in the assay on HCT-15 colon is 3.28% (active); in the assay with SNB-75 CNS it was 17.3%; in the assay on SNB-19 CNS, 14.8%; in the assay on U251 CNS it was 8.67% (active); in the assay with PC-3 prostate, 32.1%; in the assay with SK-MEL-5 melanoma, 7.71% (active). In addition, the growth with UACC-62 melanoma is 10.9%; in the assay with LOX IMVI melanoma, -6.01% (active); in the assay with SK-MEL-28 melanoma, 34.4%; in the assay on SK-MEL-2 melanoma, -34.8% (active); in the assay with SN12C renal, 15.6%; in the assay on UO-31 renal, 12.4%. For the same compound, the growth with TK-10 renal was 24.8%; with ACHN renal, -33.9% (active); in the assay on CAKI-1 renal it was 15.9%; in the assay with CCRF-CEM leukemia, 2.65% (active); in the assay with MOLT-4 leukemia, 11.7%.

Regarding `O=C(CNc1ccc(Cl)cc1)Nc1ccc(-c2nc3ccccc3s2)cc1`, the growth was -13.9% (active) with HCT-15 colon; 60.1% with SNB-75 CNS; 63.6% in the assay on SNB-19 CNS; 26.3% in the assay with U251 CNS; 85.3% in the assay on PC-3 prostate; 25% in the assay with SK-MEL-5 melanoma. Moreover, the growth with UACC-62 melanoma was 30.1%; in the assay with LOX IMVI melanoma, -41% (active); with SK-MEL-28 melanoma, 99.5%; with SK-MEL-2 melanoma it was 78.5%; in the assay on SN12C renal it was 46.8%; in the assay with UO-31 renal, 65%. Besides, the growth is 118% in the assay with TK-10 renal; 22.8% with ACHN renal; 20.2% in the assay on CAKI-1 renal; 3.22% (active) in the assay on CCRF-CEM leukemia; 4.4% (active) in the assay with MOLT-4 leukemia.

Consider `N#CC1=C(N)n2nc(-c3ccncc3)nc2NC1c1cccc2ccccc12` (stereo not given), for which the growth in the assay with HCT-15 colon is 90.4%; in the assay with SNB-75 CNS, 67.6%; in the assay on SNB-19 CNS, 92.8%; in the assay with U251 CNS, 86.7%; with PC-3 prostate, 76%; in the assay with SK-MEL-5 melanoma it was 88.6%. The growth in the assay with UACC-62 melanoma is 72.4%; with LOX IMVI melanoma, 79%; in the assay on SK-MEL-28 melanoma, 106%; in the assay with SK-MEL-2 melanoma it was 96.3%; with EKVX NSCLC, 71.7%; with SN12C renal it was 96.6%. The growth with UO-31 renal is 58.1%; with TK-10 renal, 103%; with ACHN renal, 95.2%; in the assay on CAKI-1 renal it was 69%; in the assay on A498 renal, 89.8%; with MOLT-4 leukemia, 86.4%.

Turning to `COc1ccc(/C=C/C(=O)c2ccc(B(O)O)cc2)cc1O`, the growth in the assay with HCT-15 colon is 31.2%; in the assay on SNB-75 CNS it was 72.6%; in the assay on SNB-19 CNS it was 89.2%; in the assay with U251 CNS, 80.7%; in the assay on PC-3 prostate, 74.1%; in the assay with SK-MEL-5 melanoma, 93%. Further, the growth in the assay on UACC-62 melanoma was 76.9%; with LOX IMVI melanoma, 57.7%; in the assay with SK-MEL-28 melanoma it was 90.3%; with SK-MEL-2 melanoma it was 92.2%; with SN12C renal, 86.7%; in the assay with UO-31 renal it was 60.8%. Further, the growth in the assay on TK-10 renal is 104%; in the assay on ACHN renal, 93.9%; in the assay on A498 renal, 61.8%; in the assay with CCRF-CEM leukemia, 82.6%; with MOLT-4 leukemia, 82.3%.

As for `COc1ccc(/C=C/C(=O)c2ccc(NC(=O)CN3CCN(c4cc5c(cc4F)c(=O)c(C(=O)O)cn5C4CC4)CC3)cc2)cc1`, the growth in the assay on HCT-15 colon was 108%; with SNB-75 CNS it was 89.2%; with SNB-19 CNS, 94.7%; with U251 CNS, 98.6%; with PC-3 prostate, 92.4%; with SK-MEL-5 melanoma it was 94%. Moreover, the growth in the assay with UACC-62 melanoma was 93.2%; in the assay on LOX IMVI melanoma it was 76.9%; in the assay on SK-MEL-28 melanoma it was 106%; in the assay on SK-MEL-2 melanoma it was 117%; in the assay with SN12C renal it was 95.9%; in the assay with UO-31 renal, 90.5%. The growth with TK-10 renal is 106%; in the assay with ACHN renal, 114%; with CAKI-1 renal, 93%; in the assay with A498 renal, 112%; in the assay on CCRF-CEM leukemia, 102%; in the assay with MOLT-4 leukemia it was 101%.

As for `Cc1nn(-c2ccc(Cl)cc2)c(=O)n1CCOc1ccccc1Cl`, the growth in the assay on HCT-15 colon is 110%; in the assay with SNB-75 CNS, 70.6%; in the assay on SNB-19 CNS, 115%; in the assay on U251 CNS, 101%; in the assay with PC-3 prostate, 88.5%; in the assay with SK-MEL-5 melanoma, 105%. The growth is 101% in the assay with UACC-62 melanoma; 90.1% with LOX IMVI melanoma; 96.6% in the assay with SK-MEL-28 melanoma; 126% in the assay with SK-MEL-2 melanoma; 93.6% in the assay with SN12C renal; 94.9% in the assay on UO-31 renal. For the same compound, the growth in the assay with TK-10 renal is 108%; in the assay on ACHN renal, 78.9%; in the assay with CAKI-1 renal, 85.7%; in the assay with A498 renal it was 103%; with CCRF-CEM leukemia it was 86.4%; in the assay on MOLT-4 leukemia, 97.2%.

As for `O=c1oc2c([nH]c3ccc4ccccc4c32)c2ccccc12`, the growth with HCT-15 colon was 105%; in the assay on SNB-75 CNS, 126%; in the assay on SNB-19 CNS it was 108%; with U251 CNS, 100%; with PC-3 prostate, 97.7%; with SK-MEL-5 melanoma, 85.5%. Moreover, the growth with UACC-62 melanoma was 93.8%; in the assay with LOX IMVI melanoma it was 98.8%; in the assay with SK-MEL-28 melanoma it was 134%; in the assay with SK-MEL-2 melanoma, 107%; in the assay with SN12C renal it was 106%; in the assay with UO-31 renal, 128%. The growth with TK-10 renal is 127%; in the assay on ACHN renal, 110%; in the assay with CAKI-1 renal it was 109%; in the assay with A498 renal, 106%; in the assay with CCRF-CEM leukemia, 97.6%; in the assay with MOLT-4 leukemia it was 85.2%.

For the compound `CCCCCC(=O)OCc1ccccc1`, the growth in the assay on HCT-15 colon was 94.6%; in the assay with SNB-75 CNS it was 90.3%; in the assay on SNB-19 CNS it was 105%; with U251 CNS it was 103%; with PC-3 prostate, 104%; with SK-MEL-5 melanoma, 104%. Also, the growth is 103% in the assay on UACC-62 melanoma; 96.8% in the assay on LOX IMVI melanoma; 113% in the assay with SK-MEL-28 melanoma; 92.7% in the assay with SK-MEL-2 melanoma; 98.1% with SN12C renal; 82.7% in the assay on UO-31 renal. Besides, the growth in the assay with TK-10 renal was 99.7%; with ACHN renal, 98.1%; in the assay on CAKI-1 renal, 96.5%; with A498 renal, 114%; with MOLT-4 leukemia, 86.3%.

On to `COc1ccc(/C=C\c2cc(OC)c(OC)c(OC)c2)c(NS(=O)(=O)c2ccc(C(C)(C)C)cc2)c1O`, for which the growth was 15.5% in the assay on HCT-15 colon; 31.9% with SNB-75 CNS; 46.1% with SNB-19 CNS; 24.3% with U251 CNS; 34.5% in the assay on PC-3 prostate; -19.2% (active) in the assay with SK-MEL-5 melanoma. In addition, the growth in the assay with UACC-62 melanoma was 39.1%; in the assay with LOX IMVI melanoma, 17%; with SK-MEL-28 melanoma, 53.7%; with SK-MEL-2 melanoma, -2.03% (active); in the assay on SN12C renal, 29.5%; in the assay on UO-31 renal, 52.3%. The growth in the assay on TK-10 renal is 50.8%; in the assay with ACHN renal, 25.2%; in the assay on CAKI-1 renal, 24.4%; with CCRF-CEM leukemia it was 20.6%; in the assay with MOLT-4 leukemia it was 21.8%.
